# Bioassay records deposited in PubChem by National Center for Advancing Translational Sciences (NCATS).
# Hits are enriched below; roughly 3.6% of the tested compounds scored in any of these assays.
# Mm-Cpn inhibitor: blocks the Methanococcus maripaludis chaperonin Mm-Cpn; purified Mm-Cpn ATPase, ADP Transcreener TR-FRET; Potency, µM (series often up to 76.9 µM), inactives show at the highest dose activity, negative = inhibition, hits mostly inhibitors; 330,000 compounds, 0.031% hits; note: % is set by controls: 0 for no effect and ±100 for the full control effect; nearly all actives have a fitted effect of over 80% in size
#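 Purified archaeal chaperonin (25 nM final) was preincubated with compound for 10 min at 37°C, then ATP (10 uM final) was added for 30 min at 37°C in Tris pH 7.4/KCl/MgCl2/DTT buffer. ADP was quantified by HTRF Transcreener TR-FRET.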
# aSyn yeast inh: rescues yeast growth from alpha-synuclein toxicity | Potency, µM (series often up to 46.1 µM), without a hit: top-dose growth rescue (activation), hits mostly activators | AID 652106 | 370,000 compounds, 0.14% hits | Yeast expressing alpha-synuclein, growth rescue, BacTiter-Glo, 24 h; note: % of control where 0% means no effect; nearly all actives have a fitted effect of over 65% in size
#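 Galactose-induced alpha-syn yeast (OD600=0.02, raffinose-pregrown) + pinned cpd, 24 hr, 30 deg C; growth by BacTiter-Glo luminescence. Growth restoration scores as activation.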
# TDP43 rescue: inhibitors of TDP-43 toxicity in yeast; TDP-43 expressing yeast growth rescue, BacTiter-Glo, 24 h; Potency, µM (highest dose often 46.1 µM), inactives show at the top dose growth rescue (activation), usual class: activators; 410,000 compounds, 1.8% hits; note: % of control where 0% means no effect; nearly all actives have a fitted effect of over 50% in size
#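 Luminescence from BacTiter-Glo reports growth of TDP-43-expressing yeast after 24 hr at 30 deg C with compound. Cells were raffinose-pregrown to mid-log, then seeded in galactose medium at OD600=0.02.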
# FUS yeast rescue: rescues growth of FUS-expressing yeast | AID 1347120 | 390,000 compounds, 0.24% hits | S. cerevisiae FUS-expressing, growth rescue, OD600, 24 h | Potency, µM (top dose mostly 76.6 µM), most hits filed as activators;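 note: plate controls were DMSO vehicle for no effect and reference control for full effect; nearly all actives have a fitted effect of over 55% in size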
#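 Toxicity suppression screen in FUS-yeast. Cells induced with 2% galactose, starting OD 0.005, treated 24hr at 30C with compounds at multiple final concentrations; growth by OD600.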
# ClpP mod: qHTS Assay for Activators of ClpP; ATP-dependent Clp protease proteolytic subunit (Bacillus subtilis (strain 168)), P80244; purified B. subtilis ClpP, FRET peptide cleavage, 20 min; Potency, µM (top dose mostly 57.5 µM), without a hit: at the highest dose activity change, negative = active; 340,000 compounds, 1.9% hits; active = well fitted falling curve with a large enough effect; inconclusive = small, poorly fitted or top-dose-only effect; inactive = no such curve, though single readings can be large or run the other way; note: the source files actives as falling curves though it sought activators and does not explain the sign; nearly all actives have a fitted effect of over 65% in size
# Target sequence (P80244 whole entry, looked up): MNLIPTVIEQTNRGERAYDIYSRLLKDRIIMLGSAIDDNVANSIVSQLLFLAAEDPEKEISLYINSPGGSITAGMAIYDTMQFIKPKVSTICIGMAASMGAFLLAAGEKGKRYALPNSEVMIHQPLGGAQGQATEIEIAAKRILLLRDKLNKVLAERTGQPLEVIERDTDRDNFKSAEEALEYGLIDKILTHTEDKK
#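 FRET quenching reversal measured ClpP activation: 10 microg/mL B. subtilis ClpP at pH 8 with the FRET-FV decapeptide, read at 430 nm after 320 nm excitation. The 20-min minus 0-min signal was scaled between DMSO/no-enzyme wells and ADEP (5.8 microM final).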
# Abeta rescue: compounds reversing amyloid beta toxicity in yeast; yeast expressing A-beta42, growth rescue, OD600, 48 h; response scale: 0% DMSO, 100% iron-clioquinol control; Potency, µM (top dose mostly 46.1 µM), actives largely listed as activators; 410,000 compounds, 0.063% hits; note: nearly all actives have a fitted effect of over 55% in size
#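 Yeast A-beta toxicity model in growth medium with pinned compounds, 48 h at 30 C; growth read as absorbance at 600 nm. Normalized to FeCl3/clioquinol equimolar mix (positive) and DMSO (negative).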
# Starred values were filed as active, the others as inactive; i = inactive; ? = inconclusive; / = no result given; [ ] = dose if it differs, or a comment. Unless noted, calls come from the whole dose curve; as a rule, active = well fitted curve in the direction sought with a large enough effect; inconclusive = small, poorly fitted or top-dose-only effect, or another doubt; inactive = no such curve, though single readings can be large; an effect the other way counts as inactive or inconclusive. Potency is the fitted concentration of half-maximal effect.
SMILES,Mm-Cpn inhibitor,aSyn yeast inh,TDP43 rescue,FUS yeast rescue,ClpP mod,Abeta rescue
Cc1c(C#N)c(N)nc2c3c(sc12)NC(=O)CC3c1ccc(Cl)cc1 (stereo not drawn),0%,-3%,-5%,/,16µM*,i
COc1ccc2cc(C(=O)NCc3ccc4c(c3)CCN4C(=O)c3ccc(C)cc3)[nH]c2c1,/,/,5%,i,-6%,i
COc1ccc([C@H]2CC(=O)C=C(c3ccc(Cl)cc3C)C2)cc1,0%,-1%,18µM*,?,0%,i
Cc1cc(C)n2ncc(C(=O)NCc3ccccc3)c2n1,0%,7%,3%,i,28µM*,i
Cn1c2ccccc2c2cc(C(=O)N3CCOCC3)sc21,-10%,3%,14µM*,i,-19%,i
COc1cc(Cl)c(C)cc1NC(=O)CCc1nc2cccnc2n1-c1ccccc1,/,/,25%,i,-1%,i
Cc1ccc(-n2nc(CO)c(C(=O)NCc3cccnc3)n2)cc1C,/,/,-10%,i,16µM*,i
Cc1cc(F)ccc1-n1nnc(C(N)=O)c1C,/,/,?,i,-3%,i
Cc1cccc(S(=O)(=O)c2c(N)n(/N=C/c3ccco3)c3nc4ccccc4nc23)c1,-4%,12%,-1%,i,3.5µM*,i
CCCCNS(=O)(=O)/C=C/c1ccccc1CNC(=O)OC(C)(C)C,/,/,/,i,/,/
COc1ccc(NC(=O)N2c3ccccc3C(C)=CC2(C)C)cc1,-3%,-3%,-16%[9.22 µM],i,/,i
COc1ccc(C(C(=O)NC2CCCC2)n2c(CSCCOc3ccccc3)nc3ccccc32)cc1 (stereo not drawn),/,-3%,5%,18µM*,-2%,i
CN(C)S(=O)(=O)Oc1ccsc1C(=O)Nc1ccc(Cl)c(Cl)c1,-1%,-3%,22µM*,i,2%,i
CCN1CCN(S(=O)(=O)c2ccc(Oc3ccccc3OC)cc2)CC1,2%,3%,9%,i,20µM*,i
O=C(c1cccc(N2CCCC2=O)c1)N1CCN(c2ccccc2)CC1,4%,-4%,9%,i,-5%,i
O=C(NCc1ccccc1F)c1cccc(NC(=O)N2CCSc3ncccc32)c1,/,/,11%,i,?,i
COC(=O)Cn1ncc2c3ccccc3n(C)c2c1=O,1%,-3%,17%,i,14µM*,i
CCCCc1ccc(-c2noc(CCC(=O)NCC)n2)cc1,/,/,/,i,/,/
COc1ccccc1CNC(=O)COCc1cc(-c2ccc3c(c2)OCO3)on1,/,/,22µM*,?,-8%,i
N#Cc1c(NCCN)nc(-c2ccco2)c2c1CCCC2,-2%,2%,13%,i,8.9µM*,i
COc1ccccc1Cc1c(-c2ccc(OC)c(OC)c2)nc2c(C)cc(Br)cn12,/,1%,18µM*,?,-8%,i
Cc1ccc(C(=O)Nc2c(-c3cccs3)nc3cc(C)ccn23)cc1,-5%,-1%,-22%,i,0%,i
O=C(Nc1ccccc1Cc1ccccc1)c1ccccc1F,-1%,-4%,?,i,/,2.5µM*
CN1CCN(C(=O)c2cc3c(ccc4ccccc43)oc2=O)CC1,-3%,0%,-17%,i,13µM*,i
CN(C)/C=C/C(=O)c1ccc(N2CCN(c3ncc(C(F)(F)F)cc3Cl)CC2)cc1,1%,-53%,-14%,i,-15%,i
SMILES,Mm-Cpn inhibitor,aSyn yeast inh,TDP43 rescue,FUS yeast rescue,ClpP mod,Abeta rescue
COc1ccc(S(=O)(=O)N2CCC3(CC2)CC(=O)c2ccccc2O3)cc1,-1%,-1%,13%,i,?,i
COc1cc2c(C(=O)N3CCN(c4ccc(C)cc4)C(C)C3)cn(CC(C)C)c(=O)c2cc1OC (stereo not drawn),/,/,35µM*,?,-9%,i
CC(=O)Nc1cccc(NC(=O)c2cc3c(=O)n4cccc(C)c4nc3n2C)c1,/,/,1%,i,-18%,i
O=C(Oc1cccc(C(=S)N2CCOCC2)c1)c1ccc([N+](=O)[O-])cc1[N+](=O)[O-],1%,-56%,11µM*,i,-25%,i
CCOc1cc2[nH]c(=O)n(CCCCC(=O)N3CCCCCC3)c(=O)c2cc1OCC,-1%,-1%,16%,i,13µM*,i
c1ccc2c(c1)NC1(CCCCCC1)n1c-2nc2ccccc21,-6%,3%,10%,i,63%,i
CC(C)OC(=O)c1cc(Cl)c(=O)n(Cc2ccc(Cl)cc2Cl)c1,1%,3%,25µM*,i,-1%,i
COc1ccc(-c2nc(CS(=O)CC(=O)NCCCN3CC(C)CC(C)C3)c(C)o2)cc1OC (stereo not drawn),3%,1%,?,i,28µM*,i
CCCc1c(C)[nH]c2nc3ccccc3n2c1=O,0%,-27%,?,i,2%,i
O=C1C2CCCCC2C(=O)N1c1ccc(S(=O)(=O)Nc2ncccn2)cc1 (stereo not drawn),0%,-7%,6%,i,16µM*,i
CC(=O)Oc1ccc2nc(/C=C/c3ccccc3)oc(=O)c2c1,4%,0%,3.5µM*,i,/,i
COc1cccc2c(=O)cc(C)n(CC(=O)Nc3ccccc3C)c12,0%,-1%,9%,i,13µM*,i
Cc1ccc(/C=C/C(=O)OCn2nnc3ccccc3c2=O)o1,0%,?,18µM*,i,/,i
Cc1sc2ncnc(N3CCC(C(=O)Nc4cc(Cl)ccc4Cl)CC3)c2c1C,-18%,-10%,11µM*,i,-5%,i
COc1ccc(-c2nc3c(c(SCC(=O)N4CCCCC4)n2)Cc2c(CO)cnc(C)c2O3)cc1,/,/,-5%,i,0%,i
COc1ccc(S(=O)(=O)n2ccc(-c3cnc(-c4ccccc4)s3)n2)cc1,-10%,0%,27%,i,28µM*,i
COc1ccc2c(c1)c1c(c(=O)n(Cc3ccccc3)c(=O)n1Cc1cccc(Cl)c1)n2C,/,/,10%,i,4%,i
Cc1c(C(=O)N(C)Cc2ccccc2)sc2nc(-c3ccc(F)cc3)cn12,/,/,22µM*,?,3%,i
COc1ccc(C(O)c2nc(-c3cc(F)cc(F)c3)cs2)cc1 (stereo not drawn),/,?,35µM*,i,-2%,?
O=c1c2[nH]c3ccccc3c2ncn1CCN1CCNCC1,-3%,2%,-3%,i,?,i
CS(=O)(=O)N[C@@H]1C[C@@H]2O[C@H](CO)CC[C@@H]2O[C@@H]1CCc1ccc(/C=C/c2ccccc2)cc1,/,/,/,i,/,/
Cc1ccc(Cl)cc1NC(=O)COC(=O)CN1C(=O)C2CCCCC2C1=O (stereo not drawn),0%,-2%,22%,i,1%,i
